Common to all, as to assay: NCI-60 one-dose screen, 48 h (100 = growth as untreated, 0 = no growth, -100 = all killed)
For one test, the system named is NCI-H23 lung. The settings on record: 10 µM unless noted.
A further test deals with NCI-H226 lung. The note with it: 10 µM unless noted.
The subject of another test is NCI-H322M lung. The settings on record: 10 µM unless noted.
A further test deals with HOP-62 NSCLC. The note with it: 10 µM unless noted.
For a further test, the system named is NCI-H460 lung. The note with it: 10 µM unless noted.
The subject of another test is HOP-92 NSCLC. The settings on record: 10 µM.
The next test has as its system NCI-H522 lung. The settings on record: 10 µM unless noted.
The subject of another test is A549/ATCC NSCLC. The settings on record: 10 µM unless noted.
The subject of the next test is 786-0 renal. The settings on record: 10 µM unless noted.
The subject of a further test is DU-145 prostate. The settings on record: 10 µM unless noted.
Another test deals with K-562 leukemia. The note with it: 10 µM unless noted.
A further test has as its system MALME-3M melanoma. The note with it: 10 µM unless noted.
A further test has as its system MDA-MB-231 breast. The settings on record: 10 µM unless noted.
In the next test the test system is SF-268 CNS. The settings on record: 10 µM unless noted.
In another test the test system is SF-295 CNS. The settings on record: 10 µM unless noted.
The subject of another test is SF-539 CNS. The settings on record: 10 µM unless noted.
The test system of another test is UACC-257 melanoma. The settings on record: 10 µM unless noted.
For a further test, the system named is COLO 205 colon. The note with it: 10 µM unless noted.
A further test relates to RXF 393 renal. The settings on record: 10 µM unless noted.
Another test deals with M14 melanoma. The settings on record: 10 µM unless noted.

This is part of a sample that, as a whole, favours compounds with a hit. Of some 83,000 tested, about 20% had one in any assay.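 Treatment: one concentration, 48 hours, 96-well format. Scoring: percent growth, with anything below 10 considered active.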 A number with no mark means an inactive call. Calls of active or inactive are those of the source.

As for `C=CCn1c(SCC(=O)Nc2ccc(C(=O)/C=C/c3ccc(C)cc3)cc2)nnc1-c1c[nH]c2ccccc12`, the growth with NCI-H23 lung is 97.7%; with NCI-H226 lung it was 78.1%; with NCI-H322M lung, 97.1%; in the test on HOP-62 NSCLC, 94.4%; in the test on NCI-H460 lung it was 102%; in the test with HOP-92 NSCLC it was 86.3%. Moreover, the growth in the test on NCI-H522 lung is 81.3%; with A549/ATCC NSCLC, 75.9%; in the test with 786-0 renal, 103%; in the test with DU-145 prostate, 98.4%; in the test with K-562 leukemia it was 61.1%; with MALME-3M melanoma it was 95%. Also, the growth with MDA-MB-231 breast was 89%; in the test on SF-268 CNS it was 79.4%; in the test with SF-295 CNS it was 66.9%; in the test on SF-539 CNS, 90.9%; in the test on UACC-257 melanoma, 112%.

For `Nc1nc(Nc2ccccc2SSc2ccccc2Nc2nc(N)nc(-c3ccccc3)n2)nc(-c2ccccc2)n1`, the growth is 50.8% in the test with NCI-H23 lung; 59% in the test on NCI-H226 lung; 92.4% with NCI-H322M lung; 17.1% in the test on HOP-62 NSCLC; 53.2% in the test with NCI-H460 lung; 69.7% in the test on HOP-92 NSCLC. Besides, the growth is 3.73% (active) in the test on A549/ATCC NSCLC; 68.2% in the test with 786-0 renal; 115% in the test on COLO 205 colon; 69.4% in the test on DU-145 prostate; 62.6% in the test with K-562 leukemia; 104% with MALME-3M melanoma. The growth is 62.6% in the test with MDA-MB-231 breast; 50.2% in the test on RXF 393 renal; 49% in the test on SF-268 CNS; 26.1% with SF-295 CNS; 96.2% with SF-539 CNS; 108% in the test on UACC-257 melanoma. Also, in the test on M14 melanoma, the growth is 91.9%.

Turning to `C=CC(=O)N1CCC=C(c2cc3c(N[C@H](C)c4ccccc4)ncnc3[nH]2)C1`, the growth with NCI-H23 lung was 83.3%; in the test with NCI-H226 lung it was 58.5%; in the test on NCI-H322M lung, 31%; in the test on HOP-62 NSCLC it was 58.5%; with NCI-H460 lung, 98%; in the test with HOP-92 NSCLC, 38%. Besides, the growth is 52.1% in the test with A549/ATCC NSCLC; 43.6% in the test with 786-0 renal; 96% in the test with COLO 205 colon; 42.9% in the test on DU-145 prostate; 37% in the test with K-562 leukemia; 101% with MALME-3M melanoma. Moreover, the growth in the test with MDA-MB-231 breast is 44.4%; in the test on RXF 393 renal, -17% (active); in the test with SF-268 CNS, 60.1%; in the test with SF-295 CNS it was 72%; in the test on SF-539 CNS, 74.6%; in the test with UACC-257 melanoma it was 87.4%. For the same compound, the growth in the test on M14 melanoma was 85.9%.

Consider `C=C(C)[C@@H]1CC[C@]2(COCCCNCCC#N)CC[C@]3(C)[C@H](CC[C@@H]4[C@@]5(C)CC[C@H](OCCCNCCC#N)C(C)(C)[C@@H]5CC[C@]43C)[C@@H]12`, for which the growth in the test with NCI-H23 lung is 33.4%; in the test on NCI-H226 lung it was 48.8%; in the test with NCI-H322M lung, 105%; in the test on HOP-62 NSCLC it was 75.6%; in the test with NCI-H460 lung, 41.8%; in the test on HOP-92 NSCLC it was 49.7%. Besides, the growth was 59.2% in the test with A549/ATCC NSCLC; 59.8% with 786-0 renal; 61.8% in the test with COLO 205 colon; 65% in the test on DU-145 prostate; 3.78% (active) in the test with K-562 leukemia; 72.4% in the test on MALME-3M melanoma. Further, the growth with MDA-MB-231 breast was 54.8%; in the test with RXF 393 renal, -9.12% (active); in the test with SF-268 CNS it was 55.6%; in the test on SF-295 CNS it was 55.9%; in the test with SF-539 CNS, 67.5%; with UACC-257 melanoma, 61.5%.

Take `CC1(C)[C@@H](O)CC[C@]2(C)[C@H]3CC[C@@H]4[C@H]5[C@H](C(=O)/C=C\c6ccccn6)CC[C@]5(O)CC[C@@]4(C)[C@]3(C)CC[C@@H]12`: the growth is 31.7% in the test with NCI-H23 lung; 16.3% in the test with NCI-H226 lung; 84.3% in the test on NCI-H322M lung; 73.6% in the test on HOP-62 NSCLC; 15.6% in the test on NCI-H460 lung; 60.9% with HOP-92 NSCLC. Also, the growth was 49.7% in the test on A549/ATCC NSCLC; 32.7% with 786-0 renal; 67.7% in the test with COLO 205 colon; 33.4% with DU-145 prostate; 7.45% (active) in the test on K-562 leukemia; 56.4% in the test with MALME-3M melanoma. In addition, the growth in the test on MDA-MB-231 breast is 33.5%; with RXF 393 renal, -16.2% (active); with SF-268 CNS, 56.5%; with SF-295 CNS, 73.6%; in the test on SF-539 CNS it was 25.7%; in the test with UACC-257 melanoma, 61.9%. Further, the growth with M14 melanoma was 52.9%.

In the case of `COC[C@]12CCC(C)(C)C[C@H]1C1=CC[C@@H]3[C@@]4(C)CCCNC(C)(C)[C@@H]4CC[C@@]3(C)[C@]1(C)CC2`, the growth in the test with NCI-H23 lung was -83.9% (active); in the test on NCI-H226 lung, -61.5% (active); in the test on NCI-H322M lung it was -50.5% (active); in the test on HOP-62 NSCLC, 46.6%; with NCI-H460 lung it was -69% (active); in the test with HOP-92 NSCLC, -3.83% (active). Further, the growth in the test on A549/ATCC NSCLC is 10.1%; with 786-0 renal, -83.1% (active); in the test with COLO 205 colon it was -59.6% (active); in the test with DU-145 prostate, -39.8% (active); in the test with K-562 leukemia, -43.7% (active); with MALME-3M melanoma it was -68.5% (active). Moreover, the growth with MDA-MB-231 breast was -53.3% (active); in the test on RXF 393 renal it was -93% (active); in the test on SF-268 CNS, 33.7%; with SF-295 CNS it was -89% (active); in the test on SF-539 CNS, -63.7% (active); with UACC-257 melanoma, -18.5% (active). In the test with M14 melanoma, the growth is -67.3% (active).

With `O=C1[C@H]2Cc3c([nH]c4ccccc34)[C@@H](c3ccc(Br)cc3)N2C(=O)CN1C1CCN(CC2CCCCC2)CC1`, the growth is -81.3% (active) with NCI-H23 lung; -3.54% (active) in the test with NCI-H226 lung; 16.2% with NCI-H322M lung; 10.8% in the test with HOP-62 NSCLC; -85.7% (active) with NCI-H460 lung; -59.4% (active) in the test on HOP-92 NSCLC. For the same compound, the growth in the test on A549/ATCC NSCLC was -77.3% (active); with 786-0 renal it was -94.6% (active); with COLO 205 colon, -90.6% (active); in the test with DU-145 prostate, -49.7% (active); in the test on K-562 leukemia it was -63.7% (active); in the test with MALME-3M melanoma, -82.3% (active). Further, the growth in the test on MDA-MB-231 breast was -94.8% (active); in the test with RXF 393 renal, -96% (active); in the test on SF-268 CNS it was 22.2%; in the test with SF-295 CNS, -61.5% (active); in the test with SF-539 CNS, -89.3% (active); with UACC-257 melanoma, -60.2% (active).

For the compound `C[C@@H](Nc1c(C#N)cnc2ccc(-c3cnc(Cl)c(NS(C)(=O)=O)c3)cc12)c1ccccc1`, the growth is 6.8% (active) in the test with NCI-H23 lung; -3.88% (active) with NCI-H226 lung; 12.1% in the test with NCI-H322M lung; 11.6% in the test with HOP-62 NSCLC; 2.56% (active) in the test with NCI-H460 lung; -14.5% (active) in the test with HOP-92 NSCLC. Further, the growth with A549/ATCC NSCLC is 4.78% (active); in the test on 786-0 renal, 4.25% (active); in the test on COLO 205 colon it was 16.5%; in the test with DU-145 prostate it was 7.73% (active); in the test on K-562 leukemia, 15.3%; with MALME-3M melanoma, -12.9% (active). Further, the growth with MDA-MB-231 breast is 11.5%; with RXF 393 renal, -40.2% (active); in the test on SF-268 CNS, -1.52% (active); with SF-295 CNS, -20.8% (active); in the test on SF-539 CNS, -20.7% (active); with UACC-257 melanoma it was 14.8%.

The values are drawn from PubChem BioAssay (NCI).
